# Measured values: PubChem BioAssay (EPA / NIEHS)
# Inconclusive results are not listed. Calls of active or inactive are those of the source. How the source made its calls: active means hit-call score of the fitted dose curve at least 0.9, where 1 is the maximum; inconclusive means response in the unintended direction; inactive means score below 0.9.
# Assays:
# [1] = target: human Androgen Receptor (AR), AR (gene 367) (UniProt P10275); test: NVS_NR_hAR: NovaScreen (NVS) Nuclear Receptor Binding Assay for human Androgen Receptor (AR) (AID 2283332)
# human Androgen Receptor (AR), AR (gene 367), sequence (P10275 whole entry, looked up): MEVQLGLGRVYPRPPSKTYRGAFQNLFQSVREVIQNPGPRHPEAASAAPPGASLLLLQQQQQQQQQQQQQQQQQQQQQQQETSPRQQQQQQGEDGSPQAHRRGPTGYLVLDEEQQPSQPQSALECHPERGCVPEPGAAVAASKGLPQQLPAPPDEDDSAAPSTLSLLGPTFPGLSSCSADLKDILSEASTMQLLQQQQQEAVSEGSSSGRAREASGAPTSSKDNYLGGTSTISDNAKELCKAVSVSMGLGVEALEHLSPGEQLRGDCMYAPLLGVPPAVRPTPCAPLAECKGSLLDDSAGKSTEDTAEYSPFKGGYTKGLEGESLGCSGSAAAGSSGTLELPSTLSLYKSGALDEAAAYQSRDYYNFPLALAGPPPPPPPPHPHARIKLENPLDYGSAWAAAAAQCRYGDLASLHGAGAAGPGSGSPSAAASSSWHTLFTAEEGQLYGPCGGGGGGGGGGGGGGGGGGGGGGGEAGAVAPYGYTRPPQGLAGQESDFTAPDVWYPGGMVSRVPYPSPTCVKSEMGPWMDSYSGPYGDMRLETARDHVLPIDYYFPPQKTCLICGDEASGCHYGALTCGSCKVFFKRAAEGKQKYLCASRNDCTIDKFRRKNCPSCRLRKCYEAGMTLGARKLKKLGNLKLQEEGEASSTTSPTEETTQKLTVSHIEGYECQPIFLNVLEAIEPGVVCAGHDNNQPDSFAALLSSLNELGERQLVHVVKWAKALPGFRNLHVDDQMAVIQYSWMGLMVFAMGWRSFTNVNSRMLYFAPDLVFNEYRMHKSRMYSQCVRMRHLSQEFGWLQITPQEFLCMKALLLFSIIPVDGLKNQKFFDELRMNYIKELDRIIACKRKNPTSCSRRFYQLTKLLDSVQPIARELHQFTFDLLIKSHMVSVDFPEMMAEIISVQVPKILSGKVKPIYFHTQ
# Summary of the method: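 Radioligand competitive binding, scintillation read-out, in cell-free extract from LnCAP, measured 20 h after dosing. Screened first in duplicate at 25 uM, then concentration series for actives; activity fitted against DMSO.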
# [2] = target: Bile acid receptor (Homo sapiens) (UniProt Q96RI1); test: NVS_NR_hFXR_Antagonist: NovaScreen (NVS) Nuclear Receptor Binding Assay for human Farnesoid X Receptor Antagonism (FXR) (AID 2283350)
# Bile acid receptor (Homo sapiens), sequence (Q96RI1 whole entry, looked up): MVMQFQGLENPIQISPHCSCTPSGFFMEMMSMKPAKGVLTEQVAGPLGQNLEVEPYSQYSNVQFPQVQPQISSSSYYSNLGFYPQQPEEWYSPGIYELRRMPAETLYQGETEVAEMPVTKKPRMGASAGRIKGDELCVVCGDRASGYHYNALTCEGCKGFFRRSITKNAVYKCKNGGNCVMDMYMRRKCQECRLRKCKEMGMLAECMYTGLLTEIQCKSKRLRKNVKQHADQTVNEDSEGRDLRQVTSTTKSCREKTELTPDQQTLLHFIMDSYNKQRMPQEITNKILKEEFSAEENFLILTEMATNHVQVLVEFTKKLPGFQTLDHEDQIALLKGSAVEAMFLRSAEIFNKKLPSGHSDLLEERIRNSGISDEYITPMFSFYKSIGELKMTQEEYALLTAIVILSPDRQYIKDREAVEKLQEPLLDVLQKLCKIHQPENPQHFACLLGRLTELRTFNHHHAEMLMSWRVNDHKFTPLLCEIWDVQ
# Protocol: NVS_NR_hFXR_Antagonist is a biochemical, single-readout assay that uses extracted gene-proteins in a cell-free assay. Measurements were taken 1 hour after chemical dosing in a 384-well plate.NVS_NR_hFXR_Antagonist is one of one assay component(s) measured or calculated from the NVS_NR_hFXR_Antagonist assay. It is designed to make measurements of fluorescent resonance energy transfer, a form of binding reporter, as detected with fluorescent resonance energy transfer signals by Time-Resolved Fluorescence Resonance Energy Transfer (TR-FRET) technology.Data from the assay component NVS_NR_hFXR_Antagonist was analyzed into 1 assay endpoint. This assay endpoint, NVS_NR_hFXR_Antagonist, was analyzed in the positive analysis fitting direction relative to DMSO as the negative control and baseline of activity. Using a type of binding reporter, loss-of-signal activity can be used to understand changes in the binding as they relate to the gene NR1H4. Furthermore, this assay endpoint can be referred to as a primary readout, because the performed assay has only produced 1 assay endpoint. To generalize the intended target to other relatable targets, this assay endpoint is annotated to the nuclear receptor intended target family, where the subfamily is non-steroidal. […]
# [3] = target: rat Glutamate, MK-801 Agonist Site (GluNMDA_MK801), Grin1 (gene 24408) (UniProt P35439); test: NVS_LGIC_rGluNMDA_MK801_Agonist: NovaScreen (NVS) Ligand-Gated Ion Channel Assay for rat Glutamate, MK-801 Agonist Site (GluNMDA_MK801) (AID 2283340)
# Protocol: NVS_LGIC_rGluNMDA_MK801_Agonist is a biochemical, single-readout assay that uses extracted gene-proteins from Rat forebrain membranes in a tissue-based cell-free assay. Measurements were taken 1.5 hours after chemical dosing in a 48-well plate.NVS_LGIC_rGluNMDA_MK801_Agonist is one of one assay component(s) measured or calculated from the NVS_LGIC_rGluNMDA_MK801_Agonist assay. It is designed to make measurements of radioligand binding, a form of binding reporter, as detected with scintillation counting signals by Filter-based radiodetection technology.Data from the assay component NVS_LGIC_rGluNMDA_MK801_Agonist was analyzed into 1 assay endpoint. This assay endpoint, NVS_LGIC_rGluNMDA_MK801_Agonist, was analyzed in the positive analysis fitting direction relative to DMSO as the negative control and baseline of activity. Using a type of binding reporter, gain-of-signal activity can be used to understand changes in the binding as they relate to the gene Grin1. Furthermore, this assay endpoint can be referred to as a primary readout, because the performed assay has only produced 1 assay endpoint. To generalize the intended target to other relatable targets, this assay endpoint is annotated to the ion channel intended target family, where the subfamily is ligand-gated ion channel. […]
# [4] = target: rat Glycine Receptor, Strychnine-sensitive (GlyRStrySens), Glra1 (gene 25674) (UniProt P07727); test: NVS_LGIC_rGlyRStrySens: NovaScreen (NVS) Ligand-Gated Ion Channel Assay for rat Glycine Receptor, Strychnine-sensitive (GlyRStrySens) (AID 2283341)
# rat Glycine Receptor, Strychnine-sensitive (GlyRStrySens), Glra1 (gene 25674), sequence (P07727 whole entry, looked up): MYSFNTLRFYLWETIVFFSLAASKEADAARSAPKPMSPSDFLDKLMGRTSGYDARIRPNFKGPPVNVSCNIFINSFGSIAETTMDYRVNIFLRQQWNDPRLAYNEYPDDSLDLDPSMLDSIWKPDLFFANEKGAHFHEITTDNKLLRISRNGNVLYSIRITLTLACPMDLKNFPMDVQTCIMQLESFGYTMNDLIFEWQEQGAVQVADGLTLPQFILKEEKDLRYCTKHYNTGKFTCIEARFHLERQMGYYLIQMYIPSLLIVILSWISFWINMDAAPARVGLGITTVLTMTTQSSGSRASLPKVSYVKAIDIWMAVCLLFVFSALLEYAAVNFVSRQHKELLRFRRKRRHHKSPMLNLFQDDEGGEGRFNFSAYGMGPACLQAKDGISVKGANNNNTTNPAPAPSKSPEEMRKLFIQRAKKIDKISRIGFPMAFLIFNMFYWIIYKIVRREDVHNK
# Summary of the method: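 Radioligand displacement on rat spinal cord membranes, 1 hr, filter scintillation read-out. Single-concentration duplicate screen at 25 uM; chemicals meeting threshold (e.g., 30% inhibition) rerun in concentration-response up to 50 uM. Loss of binding fitted versus DMSO.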
# [5] = target: Estrogen receptor (Homo sapiens) (UniProt P03372); test: OT_ER_ERaERa_1440: Odyssey Thera (OT) 24-hour HEK293T Protein-Complementation Assay for Estrogen Receptor-alpha/-alpha Homodimer (AID 2283349);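 further: hits raise fluorescence above DMSO for agonists and antagonists alike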
# Estrogen receptor (Homo sapiens), sequence (P03372 whole entry, looked up, the tested form may be a part): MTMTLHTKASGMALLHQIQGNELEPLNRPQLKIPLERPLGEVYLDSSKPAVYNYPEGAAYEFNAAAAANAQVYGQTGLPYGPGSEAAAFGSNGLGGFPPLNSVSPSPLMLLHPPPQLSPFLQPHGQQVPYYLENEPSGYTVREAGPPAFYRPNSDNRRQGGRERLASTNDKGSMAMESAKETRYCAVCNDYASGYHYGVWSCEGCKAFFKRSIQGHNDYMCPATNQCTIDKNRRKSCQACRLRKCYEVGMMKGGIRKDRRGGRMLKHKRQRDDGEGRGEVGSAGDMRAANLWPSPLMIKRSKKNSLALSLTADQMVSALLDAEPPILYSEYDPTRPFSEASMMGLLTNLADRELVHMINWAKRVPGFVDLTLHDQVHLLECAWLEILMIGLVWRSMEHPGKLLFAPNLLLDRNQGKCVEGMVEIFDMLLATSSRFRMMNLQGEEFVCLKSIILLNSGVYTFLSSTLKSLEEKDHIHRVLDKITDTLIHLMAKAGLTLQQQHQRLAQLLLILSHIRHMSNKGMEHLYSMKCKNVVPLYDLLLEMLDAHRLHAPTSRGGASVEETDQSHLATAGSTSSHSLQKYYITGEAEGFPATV
# Summary of the method: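 HEK293T, stable ERα LBD (aa 310-547) homodimer PCA; 24 h compound exposure; mean fluorescence intensity (nuclear for agonists, nuclear plus cytoplasmic for antagonists) vs vehicle; positive fitting direction, DMSO baseline.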
# [6] = target: Estrogen receptor (Homo sapiens) + Estrogen receptor beta (Homo sapiens) (UniProt P03372+Q92731); test: OT_ER_ERaERb_0480: Odyssey Thera (OT) 8-hour HEK293T Protein-Complementation Assay for Estrogen Receptor-alpha/-beta Heterodimer (AID 2283352)
# Estrogen receptor (Homo sapiens) + Estrogen receptor beta (Homo sapiens), sequence (P03372 whole entry, looked up, the tested form may be a part): as above
# Estrogen receptor (Homo sapiens) + Estrogen receptor beta (Homo sapiens), sequence (Q92731 whole entry, looked up, the tested form may be a part): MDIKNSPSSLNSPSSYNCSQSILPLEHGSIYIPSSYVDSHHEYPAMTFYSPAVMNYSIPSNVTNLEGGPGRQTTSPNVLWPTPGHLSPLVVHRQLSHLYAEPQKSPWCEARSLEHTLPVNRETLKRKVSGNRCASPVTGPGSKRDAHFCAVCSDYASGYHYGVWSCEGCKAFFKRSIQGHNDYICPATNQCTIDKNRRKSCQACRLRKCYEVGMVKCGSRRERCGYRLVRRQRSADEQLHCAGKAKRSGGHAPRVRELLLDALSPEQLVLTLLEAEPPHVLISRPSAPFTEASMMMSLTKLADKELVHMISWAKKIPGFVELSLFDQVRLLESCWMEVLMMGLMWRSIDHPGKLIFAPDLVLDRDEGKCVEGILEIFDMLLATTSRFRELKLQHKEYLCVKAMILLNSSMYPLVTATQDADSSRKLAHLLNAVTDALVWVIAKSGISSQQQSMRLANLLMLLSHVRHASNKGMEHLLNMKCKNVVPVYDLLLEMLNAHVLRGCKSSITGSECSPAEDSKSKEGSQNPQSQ
# Summary of the method: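 Human HEK293T cells were treated for 8 hours and receptor heterodimerisation was detected through reconstitution of a fluorescent reporter split between ER-alpha and ER-beta ligand-binding domains. Activity was analysed as gain of signal against DMSO.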
# [7] = target: Estrogen receptor (Homo sapiens) (UniProt P03372); test: OT_ER_ERaERa_0480: Odyssey Thera (OT) 8-hour HEK293T Protein-Complementation Assay for Estrogen Receptor-alpha/-alpha Homodimer (AID 2283351);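 further: rise in fluorescence from reassembled reporter fragments on ERα LBD homodimer in nucleus or whole cell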
# Summary of the method: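 Cells were treated for 8 hours, then imaged on a laser scanning plate cytometer. Complementation of reporter fragments fused to the human ERα ligand-binding domain (residues 310-547) in HEK293T gave fluorescence, and gain of signal over vehicle was fitted.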
# [8] = target: Estrogen receptor (Homo sapiens) (UniProt P03372); test: NVS_NR_hER: NovaScreen (NVS) Nuclear Receptor Binding Assay for human Estrogen Receptor (ER) (AID 2283348)
# Summary of the method: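 Cell-free MCF7-derived ER preparation, specific radioligand displaced by test compound, read by scintillation counting 18 h post-dosing. Duplicate single-point 25 uM screen, then concentration-response confirmation; DMSO baseline.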
# [9] = target: bovine Estrogen Receptor (ER), ESR1 (gene 407238) (UniProt P49884); test: NVS_NR_bER: NovaScreen (NVS) Nuclear Receptor Binding Assay for bovine Estrogen Receptor (ER) (AID 2283345);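 further: actives lower the bound radioligand count which means they displace the ER ligand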
# bovine Estrogen Receptor (ER), ESR1 (gene 407238), sequence (P49884 whole entry, looked up): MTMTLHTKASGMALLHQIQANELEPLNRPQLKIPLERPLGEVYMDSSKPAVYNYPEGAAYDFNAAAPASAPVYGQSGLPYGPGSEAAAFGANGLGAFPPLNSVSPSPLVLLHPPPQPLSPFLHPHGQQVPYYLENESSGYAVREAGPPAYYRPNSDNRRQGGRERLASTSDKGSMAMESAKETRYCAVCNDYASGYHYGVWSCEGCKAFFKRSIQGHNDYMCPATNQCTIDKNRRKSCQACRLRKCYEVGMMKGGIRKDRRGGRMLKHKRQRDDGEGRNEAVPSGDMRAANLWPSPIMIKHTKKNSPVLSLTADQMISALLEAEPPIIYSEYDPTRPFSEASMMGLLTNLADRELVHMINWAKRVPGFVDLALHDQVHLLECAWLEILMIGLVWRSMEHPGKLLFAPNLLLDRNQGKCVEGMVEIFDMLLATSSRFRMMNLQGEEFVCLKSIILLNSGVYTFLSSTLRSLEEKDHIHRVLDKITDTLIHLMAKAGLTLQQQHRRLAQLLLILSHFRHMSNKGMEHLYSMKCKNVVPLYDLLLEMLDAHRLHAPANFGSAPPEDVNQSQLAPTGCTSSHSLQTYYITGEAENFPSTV
# Summary of the method: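 Scintillation counting of displaced radioligand gave the readout; bovine uterine membrane extract supplied the receptor. Measured 18 h post-dose, normalized to DMSO baseline. Single 25 uM duplicate screen preceded concentration-response follow-up.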
# [10] = target: chimpanzee Androgen Receptor (AR), AR (gene 747460) (UniProt O97775); test: NVS_NR_cAR: NovaScreen (NVS) Nuclear Receptor Binding Assay for chimpanzee Androgen Receptor (AR) (AID 2283346);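 further: radioligand displacement from AR measured by scintillation counting in a cell-free assay; a loss of bound radioligand signal versus DMSO counts as binding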
# chimpanzee Androgen Receptor (AR), AR (gene 747460), sequence (O97775 whole entry, looked up): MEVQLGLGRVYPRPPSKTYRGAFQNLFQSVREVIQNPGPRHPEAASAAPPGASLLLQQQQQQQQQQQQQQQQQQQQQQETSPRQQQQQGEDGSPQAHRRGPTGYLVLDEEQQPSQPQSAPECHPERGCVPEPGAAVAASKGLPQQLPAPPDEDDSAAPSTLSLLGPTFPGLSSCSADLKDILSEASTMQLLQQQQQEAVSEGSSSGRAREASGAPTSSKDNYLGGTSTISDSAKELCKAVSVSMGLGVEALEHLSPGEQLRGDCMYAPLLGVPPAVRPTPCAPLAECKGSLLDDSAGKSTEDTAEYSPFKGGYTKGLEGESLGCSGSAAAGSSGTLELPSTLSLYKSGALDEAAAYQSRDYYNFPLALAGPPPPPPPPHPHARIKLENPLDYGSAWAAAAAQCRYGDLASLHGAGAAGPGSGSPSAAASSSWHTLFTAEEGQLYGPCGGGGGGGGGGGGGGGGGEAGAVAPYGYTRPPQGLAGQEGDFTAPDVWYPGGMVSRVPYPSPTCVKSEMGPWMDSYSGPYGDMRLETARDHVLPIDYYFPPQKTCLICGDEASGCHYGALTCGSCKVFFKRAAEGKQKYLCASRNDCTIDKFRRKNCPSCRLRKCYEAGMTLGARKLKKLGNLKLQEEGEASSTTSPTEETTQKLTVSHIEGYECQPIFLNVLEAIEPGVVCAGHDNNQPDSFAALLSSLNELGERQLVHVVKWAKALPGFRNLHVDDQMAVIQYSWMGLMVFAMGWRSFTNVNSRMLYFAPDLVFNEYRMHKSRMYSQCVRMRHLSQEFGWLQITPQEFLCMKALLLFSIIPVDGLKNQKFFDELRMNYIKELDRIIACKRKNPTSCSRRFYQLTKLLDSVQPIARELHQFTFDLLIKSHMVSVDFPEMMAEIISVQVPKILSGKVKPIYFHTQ
# Summary of the method: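 Cell-free competition binding with insect-cell (Sf9/Sf21) extracted chimpanzee AR; scintillation signal from lysate at 72 h. Screened in duplicate at 25 uM, then concentration-response for actives; fitting relative to DMSO.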
smiles,measurement,setting,value
C=CCc1cc(S(=O)(=O)c2ccc(O)c(CC=C)c2)ccc1O,AC50,[1],6.16 µM (active)
same,AC50,[2],18.2 µM (active)
c1ccc(C(O[C@@H]2CCCN(CCc3ccc4c(c3)OCO4)C2)c2ccccc2)cc1,outcome,[3],inactive
CCCCCCCC1CCC(=O)O1 (configuration not stated),outcome,[4],inactive
CC(C)CC(C)O (configuration not stated),outcome,[5],inactive
same,outcome,[6],inactive
O=C(NO)C1(NS(=O)(=O)c2ccc(Oc3ccc(F)cc3)cc2)CCOCC1,outcome,[5],inactive
OCCNCCO,AC50,[5],11.9 µM (active)
NC(=O)N(O)[C@@H]1COc2cc(OCc3ccccc3)ccc21,outcome,[5],inactive
same,outcome,[6],inactive
CC[C@H](C)C(=O)O[C@H]1C[C@H](O)C=C2C=C[C@H](C)[C@H](CC[C@@H](O)C[C@@H](O)CC(=O)O)[C@H]21,outcome,[5],inactive
same,outcome,[6],inactive
OCCOCCOCCO,outcome,[5],inactive
same,outcome,[6],inactive
CCCCCCCCCCCCCCO,outcome,[5],inactive
same,outcome,[6],inactive
O=S1(=O)CCCO1,outcome,[5],inactive
same,outcome,[7],inactive
same,outcome,[6],inactive
Nc1ccn([C@@H]2O[C@H](CO)[C@@H](O)[C@@H]2O)c(=O)n1,AC50,[8],22.5 µM (active)
same,outcome,[5],inactive
same,outcome,[7],inactive
Cc1cccc(O)c1C,outcome,[9],inactive
same,outcome,[8],inactive
same,outcome,[5],inactive
same,outcome,[6],inactive
CCCC(CCC)C(=O)O,outcome,[8],inactive
same,outcome,[5],inactive
same,outcome,[7],inactive
CCCCOC(=O)c1ccccc1,outcome,[5],inactive
c1ccc2ncccc2c1,outcome,[5],inactive
same,outcome,[7],inactive
CCc1cccc(CC)c1N,AC50,[8],10 µM (active)
same,outcome,[5],inactive
same,outcome,[6],inactive
O=C(O)c1cccc(C(=O)O)c1,outcome,[5],inactive
same,outcome,[7],inactive
Cn1c(=O)c2[nH]cnc2n(C)c1=O,outcome,[5],inactive
same,outcome,[7],inactive
CCOC(N)=O,outcome,[5],inactive
same,outcome,[7],inactive
c1ccc2c(c1)-c1cccc3c1c-2cc1ccccc13,outcome,[10],inactive
same,outcome,[5],inactive
same,outcome,[7],inactive
same,outcome,[6],inactive
CCCCCOC(C)=O,outcome,[5],inactive
CCCc1ccccc1,outcome,[5],inactive
same,outcome,[7],inactive
same,outcome,[6],inactive
CNC(C)=O,outcome,[5],inactive
same,outcome,[7],inactive
same,outcome,[6],inactive
C=CN1CCCC1=O,outcome,[5],inactive
same,outcome,[7],inactive
O=C(O)[C@H](O)[C@@H](O)C(=O)O,outcome,[5],inactive
same,outcome,[6],inactive
NNC(=O)c1ccncc1,outcome,[8],inactive
same,outcome,[5],inactive
same,outcome,[6],inactive
CC(C)CCCCCCOC(=O)C1CCCCC1C(=O)OCCCCCCC(C)C (configuration not stated),outcome,[5],inactive
same,outcome,[6],inactive
Cc1ccc(S(=O)(=O)NC(=O)NN2CCCCCC2)cc1,outcome,[5],inactive
same,outcome,[6],inactive
CCOc1ccc2[nH]cc(C(=O)NCc3ccccc3)c(=O)c2n1,outcome,[5],inactive
same,outcome,[6],inactive
CCCCCCCCCC,outcome,[9],inactive
same,outcome,[5],inactive
same,outcome,[6],inactive
CCCOc1ccc(S(=O)(=O)N2CCN(CC)CC2)cc1-c1nc2c(CC)n(Cc3ccccn3)nc2c(=O)[nH]1,outcome,[5],inactive
same,outcome,[7],inactive
same,outcome,[6],inactive
O=C(O)CO,outcome,[5],inactive
same,outcome,[7],inactive
NC(=O)NN=Cc1ccc([N+](=O)[O-])o1,outcome,[5],inactive
same,outcome,[6],inactive
COCc1nnc(-c2ccc[n+]([O-])c2)n1-c1c(Cl)c(Cl)cc2[nH]c(=O)c(=O)[nH]c12,outcome,[5],inactive
same,outcome,[6],inactive
CC(C)c1nnc2ccc(-c3ocnc3-c3cc(F)ccc3F)cn12,outcome,[5],inactive
same,outcome,[7],inactive
same,outcome,[6],inactive
NC(N)=O,outcome,[5],inactive
same,outcome,[6],inactive
CCCCCCCC/C=C\CCCCCCCC(=O)OC[C@@H](O)[C@H]1OC[C@H](O)[C@H]1O,outcome,[5],inactive
same,outcome,[6],inactive
OC(CCl)CCl,outcome,[5],inactive
same,outcome,[7],inactive
same,outcome,[6],inactive
